# According to PubChem BioAssay (NCATS):
# Inconclusive results are not listed. The list shows a part of the results. Entries that show only a call come without a potency. Activity calls are given as the source filed them. Unless noted, calls come from the whole dose curve; as a rule, active = well fitted curve in the direction sought with a large enough effect; inconclusive = small, poorly fitted or top-dose-only effect, or another doubt; inactive = no such curve, though single readings can be large; an effect the other way counts as inactive or inconclusive.
# Legend:
# [1] = qHTS screen for small molecules that inhibit ELG1-dependent DNA repair: Hit Confirmation with MMS Viability (AID 624251); note: nearly all actives have a fitted effect of over 60% in size; note: potency is the fitted concentration of half-maximal effect
# Procedure, shortened: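 Viability read-out: CellTiter-Glo, 16 h after compound addition. Cell line ELG1-luc HEK293T; DNA-damaging co-treatment MMS, 10 µM final.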
# [2] = target: ATPase family AAA domain-containing protein 5 (Homo sapiens) (UniProt Q96QE3); test: HTS assay for small molecules that inhibit ELG1-dependent DNA repair in human embryonic kidney (HEK293T) cells expressing luciferase-tagged ELG1: Hit Confirmation (AID 624248); note: potency is the fitted concentration of half-maximal effect; nearly all actives have a fitted effect of over 55% in size
# ATPase family AAA domain-containing protein 5 (Homo sapiens), sequence (Q96QE3 whole entry, looked up, the tested form may be a part): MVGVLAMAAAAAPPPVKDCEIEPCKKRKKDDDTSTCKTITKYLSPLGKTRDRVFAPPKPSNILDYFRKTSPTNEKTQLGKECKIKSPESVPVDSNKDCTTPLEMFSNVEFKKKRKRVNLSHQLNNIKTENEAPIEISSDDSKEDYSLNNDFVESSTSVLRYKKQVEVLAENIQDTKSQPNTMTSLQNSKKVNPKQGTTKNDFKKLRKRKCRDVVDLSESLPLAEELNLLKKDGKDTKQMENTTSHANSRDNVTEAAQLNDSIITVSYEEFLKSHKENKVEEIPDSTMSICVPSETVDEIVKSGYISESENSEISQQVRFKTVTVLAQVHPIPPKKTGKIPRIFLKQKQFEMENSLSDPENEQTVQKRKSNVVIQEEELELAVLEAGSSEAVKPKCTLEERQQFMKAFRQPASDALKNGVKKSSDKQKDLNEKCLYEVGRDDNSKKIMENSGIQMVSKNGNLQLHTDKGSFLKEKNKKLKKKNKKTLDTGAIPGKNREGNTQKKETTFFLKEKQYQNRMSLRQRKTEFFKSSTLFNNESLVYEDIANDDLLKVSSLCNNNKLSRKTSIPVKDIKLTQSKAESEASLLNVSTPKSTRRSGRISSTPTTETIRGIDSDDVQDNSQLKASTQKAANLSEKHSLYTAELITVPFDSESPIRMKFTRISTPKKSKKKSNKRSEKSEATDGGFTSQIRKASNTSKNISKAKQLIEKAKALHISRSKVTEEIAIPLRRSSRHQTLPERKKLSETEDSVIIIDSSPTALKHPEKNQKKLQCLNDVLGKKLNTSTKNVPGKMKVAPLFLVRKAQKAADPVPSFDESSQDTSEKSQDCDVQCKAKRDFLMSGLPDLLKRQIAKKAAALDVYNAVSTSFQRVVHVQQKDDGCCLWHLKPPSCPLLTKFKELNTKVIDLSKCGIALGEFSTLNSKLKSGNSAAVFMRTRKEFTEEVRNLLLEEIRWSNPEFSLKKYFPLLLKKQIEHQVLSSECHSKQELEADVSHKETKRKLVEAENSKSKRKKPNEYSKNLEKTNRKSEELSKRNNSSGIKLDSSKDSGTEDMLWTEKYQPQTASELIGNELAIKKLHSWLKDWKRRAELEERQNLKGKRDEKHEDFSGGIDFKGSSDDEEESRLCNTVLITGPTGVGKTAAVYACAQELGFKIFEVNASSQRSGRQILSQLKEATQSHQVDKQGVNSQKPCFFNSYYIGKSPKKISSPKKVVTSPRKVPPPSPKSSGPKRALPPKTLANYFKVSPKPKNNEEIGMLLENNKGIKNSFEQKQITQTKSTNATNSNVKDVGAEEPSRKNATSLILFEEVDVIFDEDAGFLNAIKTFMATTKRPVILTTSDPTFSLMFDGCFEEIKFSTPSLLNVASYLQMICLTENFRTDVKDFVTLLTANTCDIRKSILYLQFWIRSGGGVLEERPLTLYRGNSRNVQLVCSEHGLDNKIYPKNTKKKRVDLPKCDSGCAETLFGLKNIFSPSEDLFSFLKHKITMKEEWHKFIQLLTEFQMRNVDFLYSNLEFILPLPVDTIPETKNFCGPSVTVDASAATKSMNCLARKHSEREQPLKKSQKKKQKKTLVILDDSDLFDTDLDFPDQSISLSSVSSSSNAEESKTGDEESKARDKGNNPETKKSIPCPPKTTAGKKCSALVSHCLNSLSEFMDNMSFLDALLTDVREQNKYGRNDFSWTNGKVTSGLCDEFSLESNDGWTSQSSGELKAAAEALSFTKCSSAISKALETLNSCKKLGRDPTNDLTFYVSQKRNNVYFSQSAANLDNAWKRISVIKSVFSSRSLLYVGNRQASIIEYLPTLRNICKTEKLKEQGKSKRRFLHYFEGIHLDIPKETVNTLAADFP
# Procedure, shortened: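 HEK293T cells expressing luciferase-tagged ELG1 treated with 5-fluorouridine plus compound for 16 h at 37 C; luciferase activity then measured with ONE-Glo after 30 min at room temperature.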
# [3] = target: Luciferin 4-monooxygenase (Photinus pyralis) (UniProt P08659); test: Biochemical firefly luciferase enzyme assay for NPC (AID 624030);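 note: purified P. pyralis luciferase at 10 nM with luciferin and ATP substrate; nearly all actives have a fitted effect of over 70% in size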
# Luciferin 4-monooxygenase (Photinus pyralis), sequence (P08659 whole entry, looked up): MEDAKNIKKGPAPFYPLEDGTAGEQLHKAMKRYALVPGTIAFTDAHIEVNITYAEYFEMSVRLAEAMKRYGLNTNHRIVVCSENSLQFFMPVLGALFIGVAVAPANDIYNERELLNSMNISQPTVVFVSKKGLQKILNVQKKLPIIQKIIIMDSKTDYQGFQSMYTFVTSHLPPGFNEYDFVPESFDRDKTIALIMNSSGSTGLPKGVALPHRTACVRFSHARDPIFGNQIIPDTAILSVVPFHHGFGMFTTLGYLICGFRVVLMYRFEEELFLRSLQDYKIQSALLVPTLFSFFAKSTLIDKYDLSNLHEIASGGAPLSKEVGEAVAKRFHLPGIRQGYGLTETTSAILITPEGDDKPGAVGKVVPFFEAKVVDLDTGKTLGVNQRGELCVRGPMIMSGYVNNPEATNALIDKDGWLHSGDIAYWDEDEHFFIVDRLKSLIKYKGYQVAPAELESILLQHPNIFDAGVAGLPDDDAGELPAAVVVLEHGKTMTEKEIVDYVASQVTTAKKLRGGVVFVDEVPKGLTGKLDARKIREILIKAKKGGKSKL
# Procedure, shortened: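 Purified P. pyralis luciferase at 10 nM in 50 mM Tris Acetate (final), luminescence read within 5 minutes of enzyme addition to compounds. Activity normalised to PTC124 versus DMSO; concentration-response curves classed by r2, magnitude and activity.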
# [4] = qHTS for Inhibitors of Ubiquitin-specific Protease USP2a Using CHOP2 as the Reporter: K633 Counterscreen (AID 652168)
# Procedure, shortened: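 Cell-free interference counterscreen without USP2a: compounds pinned into enzyme-free buffer (20 mM Tris pH 8, 2 mM beta-mercaptoethanol, 0.05% Chaps), then DiUb K48-4IQF substrate added (100 nM stock); fluorescence read kinetically, Ex 525/Em 598.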
# [5] = qHTS for Inhibitors of Ubiquitin-specific Protease USP2a Using CHOP2 as the Reporter: Cytotox Assay (AID 652170); note: nearly all actives have a fitted effect of over 70% in size; note: potency is the fitted concentration of half-maximal effect
# Procedure, shortened: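 HCT116 human colon cancer cells, 600 per well in DMEM with 10% FBS, exposed to compounds for 72 hr at 37 deg C. ATP measured by CellTiter-Glo luminescence, normalized to DMSO cells and no-cell background.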
# [6] = target: Tumor susceptibility gene 101 protein (Homo sapiens) (UniProt Q99816); test: qHTS Assay for Iinhibitors of HIV-1 Budding by Blocking the Interaction of PTAP/TSG101: Hit Validation (AID 651600); note: nearly all actives have a fitted effect of over 70% in size; note: potency is the fitted concentration of half-maximal effect
# Tumor susceptibility gene 101 protein (Homo sapiens), sequence (Q99816 whole entry, looked up): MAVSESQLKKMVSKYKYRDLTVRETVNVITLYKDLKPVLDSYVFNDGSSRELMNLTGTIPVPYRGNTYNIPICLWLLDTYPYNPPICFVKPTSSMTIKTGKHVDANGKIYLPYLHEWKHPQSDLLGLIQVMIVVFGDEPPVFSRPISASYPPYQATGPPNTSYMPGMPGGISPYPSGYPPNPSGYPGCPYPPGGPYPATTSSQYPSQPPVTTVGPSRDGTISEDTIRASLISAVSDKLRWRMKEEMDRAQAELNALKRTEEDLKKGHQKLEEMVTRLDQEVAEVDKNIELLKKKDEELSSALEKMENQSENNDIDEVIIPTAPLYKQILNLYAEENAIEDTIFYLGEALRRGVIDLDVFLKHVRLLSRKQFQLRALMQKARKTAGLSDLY
# Procedure, shortened: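 Measuring PTAP–Tsg101 interaction by FP: protein at 10 uM and fluorescent peptide at 50 nM (final), buffer 10 mM HEPES pH 7.5 with 0.15 M NaCl, 3 mM EDTA, 0.1 mM TCEP, 0.01% Tween 20; 20 min incubation, r.t.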
# [7] = qHTS assay for small molecule agonists of the antioxidant response element (ARE) signaling pathway (AID 651741; active = well fitted activation curve with a large enough effect in the signal ratio; the % refers to the signal ratio)
# Procedure, shortened: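 HepG2 ARE-bla cells plated at 2,000 cells/well and incubated 5 h at 37 C/5% CO2 received 23 nL compound in DMSO. After 16 h at 37 C, LiveBLAzer B/G FRET substrate was applied for 2 h at room temperature and fluorescence read.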
# [8] = qHTS assay for small molecule activators of the p53 signaling pathway (AID 651743; active = well fitted activation curve with a large enough effect in the signal ratio, not every such curve was filed as active; the % refers to the signal ratio); settings: HCT-116 p53RE-bla, beta-lactamase FRET ratio, 16 h; activation: stronger effect = higher value
# Procedure, shortened: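 HCT-116 p53RE-bla, 4,000 cells/well; 5 h settle; cpd/DMSO 16 h, 37 C; LiveBLAzer B/G 2 h RT; fluorescence intensity.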
# [9] = qHTS assay for cell viability of HEK293 cells (AID 743288); settings: ATP luminescence (CellTiter-Glo), 18 h; max response: stronger effect = lower value; note: nearly all actives have a fitted effect of over 50% in size
# Procedure, shortened: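 Luminescent ATP quantitation served as the viability read-out. Cells (parental HEK293, 2,000/well) received compounds after at least 5 h at 37 C and were exposed for 18 h before a 30 min room-temperature reagent step.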
# [10] = target: Ubiquitin carboxyl-terminal hydrolase 2 (Homo sapiens) (UniProt O75604); test: qHTS for Inhibitors of Ubiquitin-specific Protease USP2a Using CHOP2 as the Reporter: K484 Substrate (AID 652173);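 note: cleavage of internally quenched K48 di-ubiquitin substrate measured as rising fluorescence over time; nearly all actives have a fitted effect of over 70% in size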; note: potency is the fitted concentration of half-maximal effect
# Ubiquitin carboxyl-terminal hydrolase 2 (Homo sapiens), sequence (O75604 whole entry, looked up): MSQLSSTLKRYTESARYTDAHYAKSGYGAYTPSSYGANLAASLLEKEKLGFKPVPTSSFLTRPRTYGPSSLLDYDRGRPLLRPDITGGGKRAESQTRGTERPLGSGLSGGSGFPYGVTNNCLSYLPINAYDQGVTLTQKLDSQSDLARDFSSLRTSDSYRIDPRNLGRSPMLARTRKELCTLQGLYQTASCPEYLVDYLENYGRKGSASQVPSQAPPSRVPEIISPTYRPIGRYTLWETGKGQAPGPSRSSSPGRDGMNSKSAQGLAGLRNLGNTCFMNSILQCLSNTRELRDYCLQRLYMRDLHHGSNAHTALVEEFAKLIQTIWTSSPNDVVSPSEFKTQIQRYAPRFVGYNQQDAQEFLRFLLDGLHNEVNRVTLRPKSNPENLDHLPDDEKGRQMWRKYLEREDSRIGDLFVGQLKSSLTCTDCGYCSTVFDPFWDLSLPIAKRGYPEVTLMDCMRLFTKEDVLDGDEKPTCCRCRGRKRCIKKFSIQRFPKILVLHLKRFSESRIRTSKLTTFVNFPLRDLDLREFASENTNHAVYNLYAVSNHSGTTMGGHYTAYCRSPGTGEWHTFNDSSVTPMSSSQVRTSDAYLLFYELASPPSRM
# Procedure, shortened: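 USP2 (dispensed at 5 nM) was pinned with compounds, then DiUb K48 internally quenched fluorescent substrate (dispensed at 100 nM) was added. The buffer was 20 mM Tris pH 8, 2 mM beta-mercaptoethanol and 0.05% CHAPS. Cleavage was read kinetically as rising fluorescence, Ex 525/Em 598.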
# [11] = Cell Proliferation Assay against the TMD8 Cell Line (AID 651645); settings: TMD8 DLBCL cell line proliferation/viability; at 46.1 µM (top of the series);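 note: cells exposed to compound for 48 h before reading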
# Procedure, shortened: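 Cell viability of the ABC DLBCL line TMD8 is measured by CellTiter-Glo luminescence following a 48-hour incubation with compound. Percent activity uses DMSO as 100% and 9.2 uM bortezomib (final) as 0%.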
# [12] = Cell Proliferation Assay against the HBL1 Cell Line (AID 651646); settings: HBL1 DLBCL cells; at 46.1 µM (top of the series);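 note: cells exposed to compound for 48 h before reading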
# Procedure, shortened: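 HBL1 ABC DLBCL cells, 500/well in RPMI with 5% FBS, treated for 48 h at 37C. Viability read by CellTiter-Glo luminescence, normalized to DMSO as 100% and 9.2 uM bortezomib as 0%.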
# [13] = target: Tyrosine-protein kinase Yes (Homo sapiens) (UniProt P07947); test: qHTS for small molecule inhibitors of Yes1 kinase: Primary Screen (AID 686947); note: nearly all actives have a fitted effect of over 60% in size
# Tyrosine-protein kinase Yes (Homo sapiens), sequence (P07947 whole entry, looked up): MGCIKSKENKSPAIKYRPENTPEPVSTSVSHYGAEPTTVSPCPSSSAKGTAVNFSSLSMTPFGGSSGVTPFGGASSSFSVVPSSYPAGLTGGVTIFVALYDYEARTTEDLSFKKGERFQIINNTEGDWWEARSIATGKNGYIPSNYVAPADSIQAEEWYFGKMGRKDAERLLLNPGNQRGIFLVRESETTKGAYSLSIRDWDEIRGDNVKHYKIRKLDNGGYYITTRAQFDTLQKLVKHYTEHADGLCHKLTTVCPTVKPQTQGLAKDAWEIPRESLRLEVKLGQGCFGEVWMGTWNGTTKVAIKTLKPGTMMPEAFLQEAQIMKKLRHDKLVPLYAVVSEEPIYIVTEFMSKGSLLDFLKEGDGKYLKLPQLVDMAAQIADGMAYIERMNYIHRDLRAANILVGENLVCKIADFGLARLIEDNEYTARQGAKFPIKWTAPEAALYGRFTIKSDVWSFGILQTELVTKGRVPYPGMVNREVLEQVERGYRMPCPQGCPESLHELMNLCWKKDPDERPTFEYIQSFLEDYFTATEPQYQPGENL
# Procedure, shortened: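 ADP-Glo luminescence readout; final 4 nM Yes1, 0.1 mM ATP, 0.3 mg/mL poly(E4Y), Tris pH 7.5, MgCl2, DTT, Brij-35. 20 min compound preincubation, 60 min reaction at RT. Normalized to DMSO wells with and without enzyme.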
# [14] = qHTS for small molecule inhibitors of Yes1 kinase: Counter Assay (AID 686950);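 note: no kinase present so only ADP-Glo detection of a fixed ADP amount is tested; luminescence from ADP-Glo reporting ADP in a fixed ATP and ADP mixture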
# Procedure, shortened: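 Enzyme-free detection counter-screen: compounds preincubated 20 min in buffer, then 0.08 mM ATP plus 0.02 mM ADP added for 60 min at room temperature; ADP-Glo luminescence. Buffer 50 mM Tris pH 7.5, 10 mM MgCl2, 150 mM NaCl; normalized to ATP+ADP and ATP-only controls.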
structure (smiles),measurement,setting,value
CC(C)(CNC(=O)c1ccc(Cl)c(S(=O)(=O)N2CCc3ccccc3C2)c1)N1CCOCC1,Potency,[1],1.99 µM (active)
Nc1nnc(SCC(=O)Nc2ccc3nc(SCC(=O)Nc4ccccc4)sc3c2)s1,Potency,[2],0.888 µM (active)
same,Potency,[1],5.6 µM (active)
CCc1ccc(N(CC)c2ncnc3nc[nH]c23)cc1,Potency,[2],4.99 µM (active)
same,Potency,[1],inactive
CCCCCCC(O)C/C=C\CCCCCCCC(=O)O (stereo not drawn),Potency,[3],inactive
Cc1ccc(S(=O)(=O)Nc2cnccc2C(=O)Nc2nc(-c3ccc(F)cc3)cs2)cc1,outcome,[4],inactive
same,Potency,[5],20.9 µM (active)
Cc1cc(C)c[n+](-c2[nH]c(=O)sc2/C=N/NC([S-])=Nc2ccccc2)c1,Potency,[6],18.3 µM (active)
CCCCCCCC1CCC(=O)O1 (stereo not drawn),Potency,[7],inactive
same,activation,[8],-2.71% (inactive)
same,max response,[9],-3.73% (inactive)
O=C(NCc1cccc(C(F)(F)F)c1)c1cccc2c1C(=O)c1ccc(N3CCC(Cc4ccccc4)CC3)cc1S2(=O)=O,Potency,[6],14.6 µM (active)
Cc1ccc(S(=O)(=O)Nc2cnccc2C(=O)Nc2nc(-c3cccc(Cl)c3)cs2)cc1,outcome,[4],inactive
same,Potency,[5],23.5 µM (active)
same,Potency,[10],2.17 µM (active)
Cc1cc(Br)ccc1NC(=O)c1sc2nc3n(c(=O)c2c1C)CCCC3,Potency,[6],inactive
CCC(=O)OC1CCC(C(=O)Nc2ccc([S+](=O)([O-])Nc3nccs3)cc2)CC1 (stereo not drawn),outcome,[4],inactive
same,Potency,[5],inactive
same,Potency,[10],inactive
N#Cc1cnc(NS(=O)(=O)c2ccc(NC(=O)Cc3ccc(Cl)c(Cl)c3)cc2)s1,outcome,[4],inactive
same,Potency,[5],inactive
same,Potency,[10],3.43 µM (active)
CSc1c(C#N)c(N)nc2sc(C(=O)c3ccc(Cl)c(Cl)c3)c(N)c12,Potency,[6],inactive
Cc1ccccc1S(=O)(=O)Nc1cnccc1C(=O)Nc1nc(-c2ccccc2)cs1,outcome,[4],inactive
same,Potency,[5],18.7 µM (active)
same,Potency,[10],2.43 µM (active)
CC(OC(=O)c1c2c(nc3ccccc13)/C(=C\c1ccc3c(c1)OCO3)CCC2)C(=O)Nc1ccc(S(N)(=O)=O)cc1 (stereo not drawn),Potency,[6],4.11 µM (active)
CCOc1ccc(N(CC(=O)NCc2ccc(F)cc2)S(=O)(=O)c2c(C)noc2C)cc1,Potency,[6],inactive
C=C1C(=C/C=C2\CCC[C@]3(C)[C@@H]([C@H](C)/C=C/[C@H](C)C(C)C)CC[C@@H]23)C[C@@H](O)C[C@@H]1O,viability (% of control),[11],-0.788%
same,"viability, percent of control",[12],-0.446%
same,Potency,[13],inactive
same,outcome,[14],inactive
O=[n+]1c2c(n([O-])c3cc(F)c(N4CCCC4)cc31)CCC2,Potency,[6],13 µM (active)
CCCCOC(=O)c1ccc(NC(=O)/C(C#N)=C/c2ccc(-c3ccccc3)o2)cc1,Potency,[6],inactive
COc1ccc(CNS(=O)(=O)c2cc3c(cc2Cl)N(C(C)=O)CCO3)cc1,Potency,[6],inactive
O=c1[nH]c(=O)n(-c2cc(Br)c(O)c(Br)c2)cc1Br,Potency,[6],inactive
Cc1ccc(-c2cc(C(=O)Nc3ccc(C(F)(F)F)cc3)c3ccccc3n2)cc1C,outcome,[4],inactive
same,Potency,[5],inactive
Cc1ccc(C(=O)Nc2ccc(S(=O)(=O)Nc3nccs3)cc2)cc1C,outcome,[4],inactive
same,Potency,[5],inactive
same,Potency,[10],24.3 µM (active)
Cc1ccc(N2C(=O)C3C(C(=O)c4ccccc4)=NN(c4ccccc4)C3C2=O)cc1 (stereo not drawn),Potency,[6],inactive
N#Cc1cnc(N[S+](=O)([O-])c2ccc(Nc3nc(-c4ccccc4)cs3)cc2)s1,outcome,[4],inactive
same,Potency,[5],inactive
same,Potency,[10],inactive
O=C1C=CC(=O)c2c(O)c(CO)c(CO)c(O)c21,Potency,[6],inactive
CN(C)c1ccc(N=Cc2nc(-c3ccccc3)oc2O)cc1,Potency,[6],18.3 µM (active)
O=C(Nc1nc(-c2ccccc2)cs1)c1ccncc1NS(=O)(=O)c1ccc(F)cc1F,outcome,[4],inactive
same,Potency,[5],inactive
same,Potency,[10],3.06 µM (active)
CC1(C)CC(=O)C2=C(C1)OC(N)=C(C#N)C2c1cc2c(cc1[N+](=O)[O-])OCO2 (stereo not drawn),Potency,[6],inactive
COc1cc(-c2cc(-c3ccc(N)cc3)[nH]c(=O)c2C#N)cc(OC)c1OC,Potency,[6],inactive
CCCN1CCCc2cc(CN)ccc21,Potency,[6],inactive
COc1ccc(/C=C2/N=C(c3cccs3)OC2=O)cc1OC(C)C,Potency,[6],inactive
O=C(Nc1nc(-c2ccccc2)cs1)c1ccncc1NS(=O)(=O)c1c(F)cc(F)cc1F,outcome,[4],inactive
same,Potency,[5],inactive
same,Potency,[10],3.43 µM (active)
CC(=O)c1ccc(N2C(=O)C3C(C2=O)C(C(=O)c2ccc(Cl)cc2)N2CCCC32)cc1 (stereo not drawn),Potency,[6],inactive
O=C(Nc1ccc(S(=O)(=O)Nc2nccs2)cc1)c1ccnc2ccccc12,outcome,[4],inactive
same,Potency,[5],inactive
same,Potency,[10],21.7 µM (active)
Cc1ccc(CSc2nnc3c(n2)OC2(Nc4ccccc4-3)C(=O)Nc3ccc(F)cc32)cc1 (stereo not drawn),Potency,[6],inactive
